The campaign covered roughly 310,000 compounds. About 14,000 (4.5%) showed an effect of 50% or more. The effect is printed as a negative number. The list comes from a sample in which strong results are over-represented; it also holds similar structures and randomly drawn compounds.
target: human ether-à-go-go-related gene (hERG) potassium channel (human, UniProt Q12809); test: primary screen, population patch clamp on CHO cells stably expressing hERG; higher = less effect of the substance
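Also: peak tail current of the secondary pulse compared with the same well before compound.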

human ether-à-go-go-related gene (hERG) potassium channel, sequence (Q12809 whole entry, looked up): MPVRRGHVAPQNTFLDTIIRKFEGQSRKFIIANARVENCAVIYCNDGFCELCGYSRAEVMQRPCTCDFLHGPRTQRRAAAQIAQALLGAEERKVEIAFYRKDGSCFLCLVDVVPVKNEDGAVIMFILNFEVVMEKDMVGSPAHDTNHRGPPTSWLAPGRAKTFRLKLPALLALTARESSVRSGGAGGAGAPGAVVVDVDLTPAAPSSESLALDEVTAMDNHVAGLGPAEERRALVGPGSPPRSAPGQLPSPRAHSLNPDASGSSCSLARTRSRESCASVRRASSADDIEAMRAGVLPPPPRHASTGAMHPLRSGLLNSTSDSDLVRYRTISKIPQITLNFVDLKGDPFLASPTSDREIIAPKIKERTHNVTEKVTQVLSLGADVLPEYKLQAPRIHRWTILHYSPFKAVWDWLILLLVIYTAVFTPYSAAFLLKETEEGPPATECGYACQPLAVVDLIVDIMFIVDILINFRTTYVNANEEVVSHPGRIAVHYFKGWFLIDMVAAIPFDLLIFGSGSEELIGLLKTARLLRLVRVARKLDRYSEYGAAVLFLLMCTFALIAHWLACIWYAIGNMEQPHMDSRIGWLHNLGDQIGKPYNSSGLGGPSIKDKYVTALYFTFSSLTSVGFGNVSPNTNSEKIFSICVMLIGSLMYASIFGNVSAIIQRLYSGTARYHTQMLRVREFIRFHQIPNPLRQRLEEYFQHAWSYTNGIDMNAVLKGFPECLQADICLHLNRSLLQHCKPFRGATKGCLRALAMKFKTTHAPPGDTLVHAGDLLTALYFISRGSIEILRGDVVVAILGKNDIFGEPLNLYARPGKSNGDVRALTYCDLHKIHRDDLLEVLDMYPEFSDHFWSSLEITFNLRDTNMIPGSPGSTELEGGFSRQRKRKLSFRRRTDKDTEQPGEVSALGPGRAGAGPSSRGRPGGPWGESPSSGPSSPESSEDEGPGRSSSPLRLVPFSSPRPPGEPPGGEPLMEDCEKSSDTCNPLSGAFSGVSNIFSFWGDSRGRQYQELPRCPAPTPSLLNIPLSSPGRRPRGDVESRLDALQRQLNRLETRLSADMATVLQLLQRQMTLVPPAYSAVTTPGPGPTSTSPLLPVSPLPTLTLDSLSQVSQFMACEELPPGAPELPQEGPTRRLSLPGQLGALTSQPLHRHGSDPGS

Structure (SMILES)	hERG current change (%, negative = inhibition) at 10uM [%]
Cc1nnc(SC(C)C(=O)Nc2ccc(S(=O)(=O)N3CCCCC3)cc2)s1 (stereo not drawn)	-18.4
O=C1N=C(N2CCN(c3cccc4ccccc34)CC2)S/C1=C/c1cccs1	11.9
COc1ccc(-c2nn(-c3ccccc3)cc2CO)cc1	4.56
O=C(CN1C(=O)S/C(=C\c2cccc(Cl)c2)C1=O)NCCCn1ccnc1	-51.2
CCn1c(SCC(=O)N2CCN(c3ccc(Cl)cc3)CC2)nc2ccccc2c1=O	8.79
COc1ccccc1CCN1CCCC(CN(C)C(=O)c2ccco2)C1 (stereo not drawn)	-68.9
CN(C)N1C(N)=C(C#N)C(c2cccnc2)C2=C1CCCC2=O (stereo not drawn)	-9.73
O=C(CN1CCCCC1)N/N=C/c1ccc(Cl)cc1Cl	-39.1
CC(C)Cc1nc(SCc2cccnc2)c2c(=O)n(C)c(=O)n(C)c2n1	-8.32
CCOC(=O)C1(Cc2cccc(F)c2)CCN(Cc2cnc(C)s2)CC1	-2.73
CCC(C)NC(=O)CSc1nc2ccsc2c(=O)n1-c1ccc(OC)cc1 (stereo not drawn)	-3.72
O=C(NCc1cccnc1)c1cc(-c2ccco2)on1	8.02
Cc1ccc(-c2c[n+](Cc3cccc(Cl)c3)c3n2CCC3)cc1.[Br-]	-57.7
CSc1nnc2c3cc(F)ccc3n(Cc3ccccc3)c2n1	13.6
Cc1cccn2c(=O)c3cc(C(=O)NC(C)C)c(=N)n(Cc4ccncc4)c3nc12	-72.4
CC(=O)N1CCc2cc(S(=O)(=O)CCC(=O)NCc3ccco3)ccc21	12.5
CCOc1ccccc1NC(=O)CCS(=O)(=O)c1ccc(OC)cc1	-0.411
Cn1cc(/C=N\NC(=O)C2COc3ccccc3O2)c2ccccc21 (stereo not drawn)	9.62
O=C(CN1CCN(Cc2ccccc2F)C1=O)NCCc1ccc(Cl)cc1	-52.8
O=C(NCC(=O)N(c1ccc(Cl)cc1)C(C(=O)NC1CCCC1)c1ccncc1)c1ccco1 (stereo not drawn)	-5.29
Cc1ccc(S(=O)(=O)NCCC(=O)Nc2ccc(C)c(Cl)c2)cc1C	-1.46

Structure (SMILES)	hERG current change (%, negative = inhibition) at 10uM [%]
COc1ccc(C(C)NC(=O)c2ccc(Cl)cc2)cc1OC (stereo not drawn)	0.0898
COCCn1c(SCC#N)nnc1-c1ccc2c(c1)OCO2	-24.2
Cc1cc(-n2c(C)cc(C(=O)COc3ccccc3[N+](=O)[O-])c2C)no1	-4.91
CCN(CC)CCN1C(=O)C(=O)/C(=C(/O)c2c(C)[nH]c(C(=O)OC)c2C)C1c1ccccc1OC (stereo not drawn)	20.8
O=C(CCN1CCCC1)Nc1cccc(Br)c1	-20.6
COc1ccc(C(=O)NC2CC2)cc1OC1CCN(Cc2ccc(F)cc2F)CC1	-81.5
Cc1cc(C)cc(NC(=O)C(OC(=O)c2ccc(O)cc2)c2ccccc2)c1 (stereo not drawn)	-15.2
O=[N+]([O-])c1cc2c(c(CSc3nnc4ccccn34)c1)OCOC2	-12.4
Cc1ccc(C(c2nnnn2CCc2ccccc2)N2CCC(C)CC2)cc1.Cl (stereo not drawn)	13.8
OCCC1CN(Cc2cccs2)CCN1Cc1ccccc1 (stereo not drawn)	-20.9
c1cncc(-c2nc(N3CCCCCC3)c3ccccc3n2)c1	-92.9
COc1ccc2c(-c3ccccc3)cc(SC(C)C(N)=O)nc2c1 (stereo not drawn)	19.3
CCOc1ccc(C(=O)NCC(=O)N2CCN(C/C=C/c3ccccc3)CC2)cc1OCC	-41.7
CC(=O)n1cc([C@H]2C=C(C(=O)N3CCN(Cc4ccc5c(c4)OCO5)CC3)O[C@@H](OCCCCO)C2)c2ccccc21	-32.7
COc1ccc(S(=O)(=O)NCC2CCCO2)cc1NC(=O)c1ccccc1 (stereo not drawn)	-15.4
Cc1cccc(N2CCN(C(=O)CCN3C(=O)C4C5C=CC(C5)C4C3=O)CC2C)c1 (stereo not drawn)	-18.2
CCCCN(C)C(=O)c1oc2ccc(S(=O)(=O)N3CCCCCC3)cc2c1C	-15.9
COc1ccc2[nH]c3c(NCCCN4CCCC4=O)ncnc3c2c1	-14.6
CCOc1ccc(/C=N/NC(=O)CN2CCCCCCC2)cc1	-63
CSCC[C@H](NC(=O)OC(C)(C)C)c1nnc(SCC(=O)Nc2ccc(C)cc2C)o1	-50.1
O=C(NCCCc1ccccc1)C1CCC(=O)N(CCc2ccc(Cl)cc2)C1 (stereo not drawn)	-79.8
